The panel holds about 83,000 compounds, 20% with a hit somewhere; the sample as a whole holds those more often.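 Cell lines were cultured in 96-well plates, exposed to a single compound concentration, and assessed for percent growth 48 hours later.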 Values without a mark were called inactive. Activity calls are given as the source filed them. The calls were made as follows: active = growth percent below 10; inactive = the rest.

Test systems include HT29 colon; SNB-75 CNS; SNB-19 CNS; U251 CNS; PC-3 prostate; UACC-62 melanoma; LOX IMVI melanoma; SK-MEL-28 melanoma; SK-MEL-2 melanoma; EKVX NSCLC; SN12C renal; UO-31 renal; TK-10 renal; ACHN renal; CAKI-1 renal; A498 renal; CCRF-CEM leukemia; MOLT-4 leukemia; SK-MEL-5 melanoma; SR leukemia.
What all share (assay): NCI-60 one-dose screen, 48 h (100 = growth as untreated, 0 = no growth, -100 = all killed)
Details in all cases: 10 µM unless noted

As to `COc1cc([C@@H]2c3cc4c(cc3C(O[C@@H]3O[C@@H]5CO[C@@H](c6cccs6)OC5[C@H](O)[C@H]3O)C3COC(=O)[C@@H]32)OCO4)cc(OC)c1O` (some centres undefined), the growth in the assay with HT29 colon is -24.8% (active); with SNB-75 CNS, -37% (active); in the assay on SNB-19 CNS it was 1.98% (active); with U251 CNS, -15.5% (active); in the assay on PC-3 prostate, 4.52% (active); with UACC-62 melanoma, -54.3% (active). In addition, the growth in the assay with LOX IMVI melanoma is -37.3% (active); in the assay on SK-MEL-28 melanoma it was -29% (active); in the assay with SK-MEL-2 melanoma it was -47.3% (active); with EKVX NSCLC, 12.7%; in the assay with SN12C renal, -9.91% (active); in the assay with UO-31 renal it was -72.2% (active). Also, the growth with TK-10 renal was -54.7% (active); with ACHN renal, -54.3% (active); with CAKI-1 renal it was -10.3% (active); in the assay on A498 renal it was -73.2% (active); in the assay on CCRF-CEM leukemia it was -1.14% (active); in the assay with MOLT-4 leukemia it was 3.06% (active).
For `COc1cc(C2=NN(C(C)=O)C(c3ccc(OC(C)=O)cc3OC(C)=O)O2)c(OC(C)=O)c2ccccc12` (centres undefined), the growth was 29.9% in the assay on HT29 colon; 50.4% with SNB-75 CNS; 36.7% in the assay with SNB-19 CNS; 15.7% in the assay on U251 CNS; 42.9% with PC-3 prostate; 7.09% (active) in the assay on SK-MEL-5 melanoma. In addition, the growth with LOX IMVI melanoma was 2.78% (active); in the assay with SK-MEL-28 melanoma, 23.7%; in the assay on SK-MEL-2 melanoma, 24.9%; with SN12C renal, 19.1%; in the assay on UO-31 renal, 5.38% (active); with ACHN renal, 16.3%. Further, the growth in the assay on CAKI-1 renal is 8.08% (active); in the assay with A498 renal, 25.2%; in the assay with CCRF-CEM leukemia, -1.14% (active); in the assay on MOLT-4 leukemia, -2.56% (active); in the assay on SR leukemia, 2.88% (active).
For the compound `O=C(Nc1nc(-c2ccccc2)cs1)c1cc(O)c(O)c(O)c1`, the growth in the assay on HT29 colon is 80.8%; with SNB-75 CNS, 33.1%; in the assay with SNB-19 CNS, 41.5%; in the assay with U251 CNS, 32.1%; in the assay on PC-3 prostate, 58.8%; in the assay on SK-MEL-5 melanoma, 44.1%. Besides, the growth in the assay with LOX IMVI melanoma was 40.2%; in the assay with SK-MEL-28 melanoma, 76.8%; in the assay on SK-MEL-2 melanoma, 56.8%; in the assay with SN12C renal, 50.5%; in the assay with UO-31 renal, 24.6%; in the assay with ACHN renal, 40.3%. Further, the growth is 26.4% in the assay with CAKI-1 renal; 85.9% in the assay with A498 renal; 9.11% (active) in the assay with CCRF-CEM leukemia; 17.1% in the assay with MOLT-4 leukemia; 8.07% (active) in the assay with SR leukemia.
On to `COc1cc(C2CC(=O)Nc3c2cc(Br)c2ccccc32)cc(Br)c1OC` (centres undefined), for which the growth is 6.78% (active) in the assay on HT29 colon; -42.7% (active) in the assay with SNB-75 CNS; 60.7% in the assay with SNB-19 CNS; 17.2% with U251 CNS; 39% in the assay with PC-3 prostate; 51.7% in the assay on UACC-62 melanoma. Moreover, the growth in the assay with LOX IMVI melanoma is 28.3%; in the assay on SK-MEL-28 melanoma, 73%; in the assay on SK-MEL-2 melanoma, 58.7%; in the assay with EKVX NSCLC, 41.7%; in the assay with SN12C renal it was 54.5%; in the assay with UO-31 renal, 0.792% (active). Besides, the growth with TK-10 renal was -7.53% (active); in the assay with ACHN renal, 5.63% (active); in the assay on CAKI-1 renal it was 3.19% (active); in the assay with A498 renal, -2.63% (active); in the assay on CCRF-CEM leukemia it was 11.1%; with MOLT-4 leukemia, 30.9%.
As for `O=C(Nc1nc(-c2ccc(Cl)cc2)cs1)c1cc(O)c(O)c(O)c1`, the growth in the assay on HT29 colon is 71.9%; in the assay on SNB-75 CNS, 36.7%; in the assay on SNB-19 CNS, 25.9%; in the assay with U251 CNS, 23.5%; in the assay with PC-3 prostate, 46.9%; with SK-MEL-5 melanoma it was 24.6%. Besides, the growth is 1.72% (active) with LOX IMVI melanoma; 42.9% with SK-MEL-28 melanoma; 31.9% in the assay on SK-MEL-2 melanoma; 22.6% in the assay on SN12C renal; 6.01% (active) with UO-31 renal; 15.9% in the assay with ACHN renal. Also, the growth in the assay on CAKI-1 renal was 8.69% (active); in the assay with A498 renal, 77.1%; in the assay on CCRF-CEM leukemia, 8.08% (active); in the assay with MOLT-4 leukemia, 4.68% (active); with SR leukemia it was 0.551% (active).
Regarding `Cc1cc(C(C)(C)C)cc(C)c1CC1=NCCN1`, the growth was 105% in the assay with HT29 colon; 97% in the assay with SNB-75 CNS; 106% with SNB-19 CNS; 106% in the assay on U251 CNS; 91% in the assay with PC-3 prostate; 96.7% in the assay with SK-MEL-5 melanoma. Also, the growth in the assay on LOX IMVI melanoma is 95%; in the assay on SK-MEL-28 melanoma, 116%; with SK-MEL-2 melanoma, 113%; in the assay on EKVX NSCLC, 89%; in the assay with SN12C renal it was 111%; in the assay on UO-31 renal, 93%. Further, the growth with TK-10 renal is 113%; in the assay with ACHN renal, 92.8%; in the assay on CAKI-1 renal it was 85.4%; with A498 renal, 117%; with CCRF-CEM leukemia, 103%; with MOLT-4 leukemia it was 93.5%. Also, the growth with SR leukemia was 94.3%.
Consider `CO[C@H]1/C=C/O[C@@]2(C)Oc3c(C)c(O)c4c(O)c(c(/C=N/N5CCN(C)CC5)c(O)c4c3C2=O)NC(=O)/C(C)=C\C=C\C(C)[C@H](O)[C@@H](C)[C@@H](O)[C@@H](C)[C@@H](OC(C)=O)[C@@H]1C` (some centres undefined), for which the growth is 107% in the assay on HT29 colon; 88.7% in the assay on SNB-75 CNS; 101% in the assay with SNB-19 CNS; 96.9% with U251 CNS; 94% with PC-3 prostate; 90.6% in the assay on SK-MEL-5 melanoma. The growth in the assay with LOX IMVI melanoma is 93.8%; in the assay on SK-MEL-28 melanoma it was 101%; in the assay with SK-MEL-2 melanoma it was 113%; in the assay on EKVX NSCLC it was 91.7%; in the assay on SN12C renal, 105%; in the assay with UO-31 renal, 88%. In addition, the growth in the assay on TK-10 renal is 98.6%; in the assay with ACHN renal, 82.1%; with CAKI-1 renal, 90.4%; with A498 renal, 103%; with MOLT-4 leukemia, 102%; with SR leukemia, 105%.
`COc1cc(/C=C/C(=O)c2c(-c3ccc(F)cc3)nc3sc(C)nn23)cc(OC)c1OC`: the growth is 6.07% (active) with HT29 colon; 10.2% with SNB-75 CNS; 84.9% in the assay with SNB-19 CNS; 21.3% with U251 CNS; 59.9% in the assay on PC-3 prostate; 27.1% in the assay with SK-MEL-5 melanoma. For the same compound, the growth with LOX IMVI melanoma is -19.7% (active); with SK-MEL-28 melanoma, 65.7%; with SK-MEL-2 melanoma it was -26.5% (active); in the assay on SN12C renal it was 35.9%; in the assay on UO-31 renal it was 21.5%; with ACHN renal it was 24.6%. For the same compound, the growth was 15.2% in the assay with CAKI-1 renal; 85.2% with A498 renal; -9.53% (active) in the assay on CCRF-CEM leukemia; 13.4% in the assay on MOLT-4 leukemia; 4.81% (active) with SR leukemia.
In the case of `Cc1scc2c1N(C(=O)CN1CCN(C)CC1)c1ccccc1NC2=O`, the growth was 104% with HT29 colon; 110% with SNB-75 CNS; 111% with SNB-19 CNS; 99.6% in the assay with U251 CNS; 98% in the assay with PC-3 prostate; 109% in the assay with UACC-62 melanoma. In addition, the growth in the assay on LOX IMVI melanoma is 99.7%; in the assay with SK-MEL-28 melanoma, 110%; in the assay with SK-MEL-2 melanoma, 113%; with EKVX NSCLC, 107%; with SN12C renal, 101%; with UO-31 renal it was 85.9%. Further, the growth in the assay on TK-10 renal is 105%; with ACHN renal, 102%; with CAKI-1 renal, 99.5%; in the assay on A498 renal, 122%; in the assay on CCRF-CEM leukemia, 108%; in the assay with MOLT-4 leukemia, 96.5%.

Source of the values: PubChem BioAssay (NCI).
